Bioassay records as filed in PubChem BioAssay.
In the library only some 1.9% were active in any assay of this set; here they are far more common.
PriA SSB inh – blocks PriA binding to SSB C-terminal tail; AlphaScreen SSBct-PriA binding, biotinylated peptide; inhibition, % at 33 µM; hit rate 0.6% among 430,000; in the data active means inhibition mostly above about 37%, no sharp cut-off; inactive means mostly below about 20%;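 further: plate controls were negative control peptide for no effect and reference peptide for full effect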
RecA splice inh – inhibitors of M. tuberculosis RecA intein splicing; hit rate 0.75% among 290,000; cell-free RecA intein splicing, fluorescence; inhibition, % (concentration not given with the values); in the data active means inhibition above about 30%;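 further: 0% = vehicle wells and 100% = reference inhibitor control wells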
Target sequence (P9WHJ3 whole entry, looked up, canonical isoform): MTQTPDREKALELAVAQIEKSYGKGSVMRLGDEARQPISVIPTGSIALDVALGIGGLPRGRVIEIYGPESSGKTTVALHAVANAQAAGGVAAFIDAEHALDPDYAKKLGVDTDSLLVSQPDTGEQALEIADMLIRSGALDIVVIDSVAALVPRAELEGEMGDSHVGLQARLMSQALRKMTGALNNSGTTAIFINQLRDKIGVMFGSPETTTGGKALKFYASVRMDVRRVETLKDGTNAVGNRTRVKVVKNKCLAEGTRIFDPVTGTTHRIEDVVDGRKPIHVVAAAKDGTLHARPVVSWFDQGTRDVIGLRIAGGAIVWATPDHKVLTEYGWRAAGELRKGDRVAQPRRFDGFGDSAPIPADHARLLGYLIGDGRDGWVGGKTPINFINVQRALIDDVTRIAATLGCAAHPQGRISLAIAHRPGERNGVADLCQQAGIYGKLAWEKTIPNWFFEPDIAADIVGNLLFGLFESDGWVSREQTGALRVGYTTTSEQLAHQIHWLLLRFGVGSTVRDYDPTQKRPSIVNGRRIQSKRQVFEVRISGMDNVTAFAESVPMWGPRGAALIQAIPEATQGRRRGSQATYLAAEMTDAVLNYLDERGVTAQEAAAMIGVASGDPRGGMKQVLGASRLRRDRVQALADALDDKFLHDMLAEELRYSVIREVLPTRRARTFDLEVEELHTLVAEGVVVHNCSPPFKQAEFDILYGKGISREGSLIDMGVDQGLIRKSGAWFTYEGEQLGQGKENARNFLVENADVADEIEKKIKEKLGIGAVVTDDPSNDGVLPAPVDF
BJeLR lethal – BJeLR cell viability loss; BJeLR (HRASV12) viability, CellTiter-Glo ATP luminescence, 48 h; AID 1554; hit rate 0.17% among 300,000; inhibition, % (test concentration not listed); in the data active means inhibition above about 50%
PfHsp40 yeast – compounds rescuing yeast from Plasmodium falciparum HSP40 toxicity; S. cerevisiae expressing PfHsp40, growth rescue, ATP luminescence; growth rescue, % at 12.5 µM; hit rate 0.68% among 340,000; in the data active means growth rescue above about 28%, passing the limit was not always enough;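 further: yeast W303a lacking pdr1 and pdr3 grown in galactose medium; growth measured after three days at 30 °C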
PrPC TRFRET – inhibitors of human cell surface prion protein PrPC; P04156; TR-FRET read-out; inhibition, % at 13.8 µM; hit rate 0.43% among 370,000; AID 720596; in the data active means inhibition above about 24%; further: 0% = median of the test wells and 100% = reference compound wells
PrP 5UTR inh – inhibition of PrP 5' UTR reporter expression; cell-based PrP 5' UTR mRNA reporter, plate reader; inhibition, % (concentration not given with the values); hit rate 0.35% among 340,000; in the data active means inhibition above about 52%; further: 0 = median of the neutral control wells
Numbers without * were called inactive; i = inactive; u = inconclusive; x = no result given; ! = not confirmed by another sample.

SMILES	PriA SSB inh	RecA splice inh	BJeLR lethal	PfHsp40 yeast	PrPC TRFRET	PrP 5UTR inh
FC(F)(F)c1cccc(Sc2nc(-c3ccccc3)nnc2C(F)(F)F)c1	-8	21	-4	0	5	-5
CCCCCCCCCCCCN1[C@@H](CC(=O)O)c2cc(F)ccc2S1(=O)=O	8	22	15	49*	-2	-5
Nc1ccc(C(=O)NN=Cc2cccc(Oc3ccccc3)c2)cc1	6	x	x	x	x	x
CC(C)(C)c1ccc(C(=O)Nc2ccc3c(c2)C(=O)NCCO3)cc1	-8	x	x	x	x	x
O=C(CCCc1ccccc1)NC[C@H]1CN(c2ccc(F)cc2)C(=O)O1	-6	x	x	x	x	x
CNC(=O)CS(=O)(=O)C1CCN(C(=O)c2cc3ccccc3o2)CC1	-5	x	x	x	x	x
O=C(O)c1ccnc(C(=O)O)c1	57*	-6	3	0	-5	-3
COc1ccc(C(=O)NNC(=O)c2ccccn2)cc1	2	1	23	-1	-5	38
c1ccc(-c2ccc(C(c3ccccc3)n3ccnc3)cc2)cc1 (stereo not drawn)	-8	u	-13	176*	2	1
CCOC(=O)Cc1csc(NN=Cc2ccccc2)n1	7	x	x	x	x	x
Cn1c(-c2ccc(Br)cc2)cnc1SCc1ccccc1	67*	x	x	x	x	x
CCOC(=O)C1CCN(c2ccc([N+](=O)[O-])c(C(C)=O)c2)CC1	-18	0	5	-1	-17	1
COc1ncc(NS(=O)(=O)c2ccc3c(c2)OCCO3)cn1	9	x	x	x	x	x
Clc1ccc(-c2csc(-c3cc4cc(Cl)ccc4oc3=Nc3ccccc3)n2)cc1	-1	x	x	x	x	x
COc1ccc(CCNC(CC(=O)Nc2ccc(F)cc2F)C(=O)O)cc1OC (stereo not drawn)	0	x	x	x	x	x
O=C(/C=C/c1ccccc1)c1ccc2c3c(cccc13)CC2	14	34*	-8	0	-5	-90
CC1(C)NC(=O)N(CC(=O)Nc2nc(-c3ccccn3)cs2)C1=O	106*	x	x	x	x	x
Cc1ccc(-c2nc(-c3ccccc3)no2)c(Cl)c1	104*	6	11	-1	-1	65*
CN(C)P1(N(C)C)=Nc2c(c(N)nn2C)C(c2ccccc2)=N1	-6	-1	-3	39*!	-8	-23
COc1cc(C=C(c2nc3ccccc3s2)c2nc3ccccc3s2)ccc1O	37	51*	-8	-1	-1	-27
ClC1(Cl)CC1CSc1cccc2cccnc12 (stereo not drawn)	128*	x	x	x	x	x
COc1ccccc1-c1c(C)oc2cc(OC(=O)c3ccco3)ccc2c1=O	-12	31*	14	1	6	-39
Oc1c(Cl)cc(Cl)cc1/C=N/c1nccs1	x	2	-2	u	1	-27
CCCCCCNc1c([N+](=O)[O-])cc(C)cc1[N+](=O)[O-]	60*	-1	7	0	-4	-32
c1ccc(-c2csc3nnc(SCc4ccc5c(c4)OCCO5)n23)cc1	40*!	-1	4	0	6	-24
SMILES	PriA SSB inh	RecA splice inh	BJeLR lethal	PfHsp40 yeast	PrPC TRFRET	PrP 5UTR inh
CCOc1ccc(N=Cc2c(C)[nH]n(-c3nc4ccccc4[nH]3)c2=O)cc1	7	0	65*	-3	-5	-7
O=S(=O)(c1ccc(F)c(Cl)c1)N1CCOC(c2ccccc2)C1 (stereo not drawn)	-29	x	x	x	x	x
O=C(c1cc2cc([N+](=O)[O-])ccc2oc1=O)n1cccn1	56*	1	6	-1	3	-16
O=C(CSc1ccc(NC(=O)c2cccs2)nn1)Nc1ccc(F)cc1F	-17	x	x	x	x	x
O=C(Nc1nnc(C2CCCO2)o1)C1COc2ccccc2O1 (stereo not drawn)	75*	x	x	x	x	x
Cc1cccc(-n2ccnc2SCC(=O)Nc2ccc([N+](=O)[O-])cc2)c1C	51*	x	x	x	x	x
CO[C@@H](CNC(=O)C(=O)Nc1ccc2c(c1)CCCN2C(=O)c1cccs1)c1ccsc1	-7	x	x	x	x	x
Nc1ccccc1N=Nc1ccccc1N	83*	12	-2	1	-15	-38
COc1ccccc1NC(=O)CSc1n[nH]c(-c2ccco2)n1	-4	x	x	-1	-2	-9
CCOC(=O)N1CCC2(CC1)C(C#N)=C(N)Oc1n[nH]c(CSc3ccc(C)cc3)c12	-8	51*	0	-1	2	-32
Fc1ccc(C=Nc2c(-c3ccc(F)cc3)nc3n2CCS3)cc1	-2	x	x	x	x	x
O=C(CSc1nccn1-c1ccccc1)N1CCCc2ccccc21	72*	x	x	x	x	x
O=C(NCc1nc2ccccc2[nH]1)c1cccc([N+](=O)[O-])c1	9	x	x	x	x	x
Cc1cc(C(=O)NC2CC3C(=O)Nc4ccccc4N3C2)no1 (stereo not drawn)	-2	x	x	x	x	x
C#CCOc1ccc(C2C3=C(COC3=O)Nc3cc4c(cc32)OCO4)cc1OC (stereo not drawn)	-12	-1	61*	-1	7	16
Nc1cc(C(=O)O)c(N)c2c1C(=O)c1ccccc1C2=O	74*	15	12	3	x	-25
Cc1nn(-c2ccccc2)c(C)c1/C=N/NC(=O)c1cc(-c2ccc(Br)s2)[nH]n1	x	21	20	-2	-6	-12
O=C(COc1ccc(Oc2ccccc2)cc1)Oc1ccc(Br)cc1	-16	x	x	x	x	x
O=C(c1ccc(Cn2ccnc2)cc1)N1CCCC[C@H](c2ccc(F)cc2)C1	32*	x	x	x	x	x
O=C1/C(=C/c2cccc(Br)c2)SC(=S)N1CCC(=O)N(CCO)c1ccccc1	5	1	-10	0	0	-61
Cc1cccc2sc(NNC(=O)c3ccc(S(=O)(=O)N4CC(C)CC(C)C4)cc3)nc12 (stereo not drawn)	1	-4	19	285*	5	30
Cc1ccc(C(=O)NC(C#N)=C(Cl)Cl)cc1	-5	33*	13	x	16	x
COc1ccc(-c2nc(CSc3nc(-c4cccc(Cl)c4)cc(=O)[nH]3)c(C)o2)c(OC)c1	-13	x	x	x	x	x
O=C(COc1coc(CN2CCN(c3ccc(F)cc3)CC2)cc1=O)Nc1ccccc1	-5	0	7	0	4	-9
COc1ccc(CN2C(=O)C(Cc3ccccc3)Nc3ncnc(N4CCc5ccccc5C4)c32)cc1 (stereo not drawn)	x	35*	-5	x	x	x
SMILES	PriA SSB inh	RecA splice inh	BJeLR lethal	PfHsp40 yeast	PrPC TRFRET	PrP 5UTR inh
Cc1ccc(SCCNC(=O)c2ccc(C)c([N+](=O)[O-])c2)cc1	4	6	-1	48*	-3	-12
Cc1noc(-c2ccc(N3CCCC(C(=O)NC(C)CCc4ccco4)C3)nc2)n1 (stereo not drawn)	0	x	x	x	x	x
O=c1cc(NCc2cccs2)[nH]c(=O)n1Cc1ccc(F)cc1	15	x	x	x	x	x
O=[N+]([O-])c1ccccc1Nc1nc(-c2ccccn2)cs1	80*	x	x	x	x	x
CCN(CC)S(=O)(=O)c1ccc(N2CCOCC2)c(NC(=O)c2cccc3ccccc23)c1	-2	-2	-12	2	-3	-8
CCOC(=O)C1CCN(C[C@H](O)COc2ccc(C)cc2C)CC1	-18	x	x	x	x	x
O=c1c2cc(F)ccc2sn1-c1ccc(F)cc1	7	x	x	76*	x	-13
